ADAM17 inh = inhibitors of human ADAM17. inhibition, % at 6.95 µM. P78536. AID 720648. hit rate 0.83% among 370,000. recombinant ADAM17, EDANS/DABCYL FRET peptide cleavage;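 active means inhibition above the mean of compounds lying between control limits plus 3 SD, set per campaign, cut at about 8.5% in these data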;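 further: 0% = DMSO-only wells as the low control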
ADAM10 inh = ADAM10 inhibition, QFRET primary screen; recombinant ADAM10, EDANS/DABCYL FRET peptide cleavage, 3 h; inhibition, % at 7 µM; O14672; hit rate 0.62% among 370,000;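 active means inhibition above a per-campaign cutoff equal to the mean of compounds falling between control-based bounds plus 3 SD, cut at about 20% in these data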;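 further: 0% = DMSO wells while the 100% control is not disclosed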
Pemphigus Ab inh = blocks pemphigus antibody binding to human desmoglein-3. AID 588358. binding (percent of control), % at 10 µM. hit rate 0.48% among 310,000. DSG3-coupled beads, scFv-anti-DSG3-GFP binding, flow cytometry; hits give low values;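 active means binding more than 3 SD below its plate's average and above zero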;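 further: hits lower antibody fragment binding to DSG3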
Target sequence (P32926 whole entry, looked up, the tested form may be a part): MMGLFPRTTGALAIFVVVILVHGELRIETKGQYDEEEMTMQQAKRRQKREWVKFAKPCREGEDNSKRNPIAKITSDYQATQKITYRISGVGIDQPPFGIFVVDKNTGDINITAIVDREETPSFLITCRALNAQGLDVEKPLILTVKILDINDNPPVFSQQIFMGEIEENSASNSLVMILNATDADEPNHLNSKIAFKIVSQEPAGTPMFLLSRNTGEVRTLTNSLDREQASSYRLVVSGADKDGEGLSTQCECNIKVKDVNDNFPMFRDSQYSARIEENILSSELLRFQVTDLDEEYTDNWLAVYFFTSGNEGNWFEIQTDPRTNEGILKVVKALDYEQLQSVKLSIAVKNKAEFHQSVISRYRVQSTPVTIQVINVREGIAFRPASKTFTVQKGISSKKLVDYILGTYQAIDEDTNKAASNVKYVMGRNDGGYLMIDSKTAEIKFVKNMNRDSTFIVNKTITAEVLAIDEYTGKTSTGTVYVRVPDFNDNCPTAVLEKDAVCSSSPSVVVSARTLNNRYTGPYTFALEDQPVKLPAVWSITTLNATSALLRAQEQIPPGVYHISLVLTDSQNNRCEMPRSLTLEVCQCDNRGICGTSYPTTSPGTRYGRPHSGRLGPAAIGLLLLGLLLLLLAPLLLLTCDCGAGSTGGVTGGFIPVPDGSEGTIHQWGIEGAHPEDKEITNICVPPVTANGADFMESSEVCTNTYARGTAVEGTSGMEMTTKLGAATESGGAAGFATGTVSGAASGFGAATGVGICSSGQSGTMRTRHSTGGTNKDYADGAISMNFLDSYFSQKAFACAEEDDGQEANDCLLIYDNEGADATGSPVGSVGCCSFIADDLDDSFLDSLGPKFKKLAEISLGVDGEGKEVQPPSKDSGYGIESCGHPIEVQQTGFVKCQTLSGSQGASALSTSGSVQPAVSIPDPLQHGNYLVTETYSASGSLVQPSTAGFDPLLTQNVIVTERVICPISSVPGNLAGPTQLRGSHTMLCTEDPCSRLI
rCAG RNA binder = molecules binding r(CAG) RNA repeats. inhibition, % at 3 µM. r(CAG) RNA repeat, TO-PRO-1 dye displacement fluorescence. hit rate 1.3% among 370,000;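 active means inhibition above the plate cutoff, the mean of all test compounds on that plate plus 3 SD, cut at about 35% in these data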;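 further: 0% = DMSO alone and 100% = 100 µM mitoxantrone as full dye displacement; higher means more dye released from RNA so lower well fluorescence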
MPTP block = blocks calcium-induced mitochondrial swelling | isolated mouse mitochondria, Ca2+ swelling absorbance, 30 min | inhibition, % at 10 µM | hit rate 1.4% among 360,000 | AID 602449;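 active means inhibition of 50% or more, scaled per plate between neutral and stimulator controls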;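 further: 0% = DMSO wells given calcium and 100% = 1 mM EGTA wells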
proKLK7 act = proKLK7 (human) activation, primary screen | P49862 | hit rate 0.9% among 370,000 | activation, % at 7 µM | purified proKLK7, EDANS-DABCYL substrate fluorescence; 100% is mature enzyme control, 0% vehicle;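 active means activation above the mean of all tested compounds plus 3 SD, computed per campaign excluding outliers beyond control limits, cut at about 13% in these data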
KLK7 act conf = proKLK7 activation, confirmation; shares compounds with proKLK7 act; purified proKLK7, EDANS-DABCYL substrate fluorescence; scaled: vehicle 0, mature enzyme 100; activation, % at 7 µM; hit rate 68% among 3,200; AID 686949;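 active means activation, as change over the incubation, above the mean of all tested compounds plus 3 SD, cut at about 13% in these data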
EDANS-DABCYL int = optically interferes with EDANS-DABCYL signal, flagging KLK7 hits. activation, % at 7 µM. hit rate 80% among 3,200. EDANS-DABCYL substrate fluorescence interference, no enzyme, 4 h; solvent 0%, active enzyme control 100%. shares compounds with proKLK7 act;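 active means activation above the all-compound mean plus 3 SD, ignoring values outside control-based bounds, cut at about 4.8% in these data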;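 further: value is the 4 h activation minus the activation read at time zero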
K7 EDANS ctr = counter-screen for kallikrein-7 activators: EDANS-DABCYL interference, dose response | shares compounds with proKLK7 act | EDANS-DABCYL peptide fluorescence interference, no enzyme | EC50, µM | hit rate 20% among 250 | AID 720493;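 active means compounds that raise the fluorescence signal in this interference counterscreen, with EC50 at or below 10 µM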;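 further: intact quenched peptide substrate alone read at 355 nm excitation and 520 nm emission; signal is fluorescence gain from T0 to T4 after four hours at room temperature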
Starred values were filed as active, the others as inactive; i = inactive; x = no result given. This is a sample that favours compounds with a hit; in the whole collection about 4.7% have one here.

SMILES | ADAM17 inh | ADAM10 inh | Pemphigus Ab inh | rCAG RNA binder | MPTP block | proKLK7 act | KLK7 act conf | EDANS-DABCYL int | others
Cc1ccccc1-n1c(SCC(=O)O)nc2sc3c(c2c1=O)CCCC3 | -4 | -4 | 103 | 10 | 1 | 0 | x | x
O=C(CNC(=O)c1ccccc1Br)N/N=C/c1ccccc1O | -14 | -44 | 110 | 0 | -2 | -48 | x | x
COc1ccccc1CNC(=O)CCc1nc2ccccc2c(=O)[nH]1 | -2 | -5 | 108 | 2 | -3 | 1 | x | x
N#CCc1ccc(-c2cccc3nccn23)cc1 | -471 | i | x | 0 | -2 | 22* | 13* | 26*
CCCc1cc(=O)oc2c3c(cc(OCC(=O)N4CCC(C(=O)O)CC4)c12)OC(C)(C)CC3 | i | i | x | 11 | 1 | 65* | 77* | 76*
COc1ccc2cc(C(=O)C3CCCN(C(=O)c4cccnc4)C3)ccc2c1 (centres undefined) | i | i | 85 | -6 | -1 | 22* | 57* | 47* | K7 EDANS ctr=>70
S=C(Nc1ccccc1Cl)NC1CCN(Cc2ccccc2)CC1 | 0 | 1 | 101 | -5 | 42 | 0 | x | x
Nc1ccc(-c2nc3c(ccc4ccccc43)[nH]2)cc1 | i | i | 100 | 14 | 1 | 54* | 74* | 74*
CS(=O)(=O)c1cccc(OCCCN2CCC(C(O)(c3ccccc3)c3ccccc3)CC2)c1 | -2 | -7 | x | 0 | x | 1 | x | x
O=C(NC1CCCCC1)c1ccc(-c2cccc([N+](=O)[O-])c2)o1 | -5 | 3 | 112 | -6 | 2 | 0 | x | x
COc1cc(-c2ccc3oc(-c4cccc(C)c4)c(C#CC4(O)CCCCC4)c3c2)cc(OC)c1OC | -135 | i | 103 | 15 | 0 | 83* | -9 | 2
COc1cc(NC(=O)c2ccco2)c(OC)cc1NC(=O)CCC(=O)Nc1cc(C)ccc1C | -72 | i | 105 | 5 | 3 | 31* | 14* | -7 | K7 EDANS ctr=i
CCOC(=O)C(=O)Cc1nc2ccccc2s1 | -28 | -102 | 96 | 2 | 0 | 13* | 4 | 5.3*
COc1ccc(-c2c(C#N)c(SCc3c(C)noc3C)nc3c2C(=O)CC(C)(C)C3)cc1 | -2 | 6 | x | 2 | 4 | 0 | x | x
Cc1c(C)c2c(OCC(=O)N3CCC(O)CC3)cc3c(c2oc1=O)CCC(C)(C)O3 | i | i | 95 | -3 | -1 | 42* | 69* | 73*
O=C(CCCN1C(=O)/C(=C/c2ccccc2Cl)SC1=S)NNC(=O)c1cccnc1 | -1 | 8 | 102 | 6 | 4 | 0 | x | x
O=C(Nc1ccccc1F)c1cc2c(s1)-c1ccccc1S(=O)(=O)C2 | -32 | -96 | 93 | 3 | 2 | 89* | 60* | 93*
CCCCOc1ccc(N2C(=O)CC(N(O)c3ccccc3)C2=O)cc1 (centres undefined) | 2 | 0 | 91 | 8 | 3 | 33* | 36* | 33*
CN(C)C(=O)c1cccc(-c2cnc3cccnn23)c1 | i | i | x | 3 | -1 | 45* | 59* | 59*
C/C(=N\OCC(=O)OCC(=O)NCc1ccccc1)c1ccc2c(c1)OCO2 | 6 | 4 | 116 | 2 | 0 | -1 | x | x
COc1cc(C(=O)Nc2cccc(-c3cn4cccnc4n3)c2)cc(OC)c1OC | i | i | 110 | 3 | -1 | 30* | -9 | -11
Cc1cccc(C)c1N1C(=O)CC(N(O)c2ccccc2)C1=O (centres undefined) | 8 | -1 | x | 5 | 0 | 277* | 224* | 254*
Cc1ccc(NC(=O)CSCC(=O)OCc2cc(=O)oc3cc(O)ccc23)c(C)c1 | i | i | 97 | 14 | 1 | 468* | 288* | 306*
CCOC(=O)C1(C)C(=O)CC2c3nc4ccccc4cc3CN2C1=O (centres undefined) | -9 | -62 | 103 | 15 | 0 | 20* | 2 | 2
CCCCCOc1ccc(N2C(=O)CC(N(O)c3ccccc3)C2=O)cc1 (centres undefined) | 1 | 4 | 107 | 8 | 0 | 6 | x | x
SMILES | ADAM17 inh | ADAM10 inh | Pemphigus Ab inh | rCAG RNA binder | MPTP block | proKLK7 act | KLK7 act conf | EDANS-DABCYL int | others
Nc1nc(=S)c2[nH]c(=S)[nH]c2[nH]1 | -3 | -19 | 98 | 2 | -2 | -1 | x | x
CCOc1ccccc1/C=C/c1nc2ccccc2[nH]c1=O | -395 | i | 105 | 2 | 1 | 13* | 1 | -1
CC(=O)Nc1ccc(NC(=S)Nc2ccccc2)cc1 | -3 | -4 | 100 | 1 | 0 | 0 | x | x
COc1ccc(OC)c(/C=C/C(=O)Oc2ccc(C(C)=O)cc2)c1 | -137 | -370 | 107 | 0 | -2 | 15* | 25* | 32*
Cn1nc(C(F)(F)F)c2cc(C(=O)Nc3ccc(F)cc3)sc21 | 4 | 12 | 113 | -1 | 26 | 0 | x | x
Nc1ccc2c(C(F)(F)F)cc(C(F)(F)F)nc2n1 | i | i | 102 | 6 | 0 | 38* | 47* | 42*
CN1[C@H](Cc2ccccc2)COc2cccc(F)c2S1(=O)=O | -3 | -4 | x | 1 | x | -1 | x | x
Cc1c(O)ccc2c(CN3CCOCC3)cc(=O)oc12 | i | i | 98 | 1 | 0 | 41* | 65* | 67*
CCc1nc2c(OCCC3CCCCC3)cccn2c1N(C)C(=O)C1CC1 | x | x | x | x | 1 | x | x | x
CC(=O)C(C)Oc1ccc2c3c(c(=O)oc2c1C)CCCC3 (centres undefined) | -89 | -332 | 104 | -1 | 2 | 2 | x | x
COC(=O)C1=CN(C)C=C(C(=O)OC)C1c1ccsc1 | i | i | 113 | -1 | -8 | 33* | 16* | 24*
Cc1ccc(C2=CC(c3ccc(C)cc3)n3ncnc3N2)cc1 (centres undefined) | -140 | -478 | 103 | 17 | -2 | 32* | 9 | -6
Cc1cc(=O)oc2cc(O)ccc12 | i | i | 100 | -3 | -1 | 99* | 63* | 64*
CNc1cncc(-c2cccc(OC)c2F)n1 | i | i | x | 2 | -1 | 37* | 35* | 53*
CCC(=Cc1ccccc1OC)c1ccncc1 | -2 | -13 | 95 | -1 | 0 | 0 | x | x
COCCNC(=O)COC(=O)c1cc(-c2ccc(OC)cc2)nc2ccccc12 | -100 | -335 | 96 | 1 | -1 | 137* | 108* | 119*
COc1ccc2nccc(C(N)=O)c2c1 | -318 | i | 100 | 5 | 0 | 13* | 26* | 26*
